Compound activity from PubChem BioAssay.
Shown are actives, neighbours in structure and some others; about 19% of the full set was active somewhere.
DT40 TDP1 no CPT: qHTS for Inhibitors of human tyrosyl-DNA phosphodiesterase 1 (TDP1): qHTS in cells in absence of CPT | DT40 Tdp1-/- hTDP1 cells, no CPT, ATP luminescence, 48 h | Potency, µM (highest dose often 46.2 µM), inactives show top-dose activity change, negative = growth inhibition, actives largely listed as inhibitors | actives 15% (n = 420,000); also: nearly all actives have a fitted effect of over 55% in size
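Growth of hTDP1-complemented DT40 Tdp1-knockout cells is measured by ATP luminescence after at least 48 hr compound exposure at 37 °C, with DMSO substituting for the 20 nM CPT used in the parallel screen.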
HT1080NT lethal: qHTS for induction of synthetic lethality in tumor cells producing 2HG: qHTS for the HT-1080-NT fibrosarcoma cell line. AID 686970, 2013. HT-1080-NT fibrosarcoma viability, CellTiter-Glo ATP luminescence, 48 h. actives 1.6% (n = 360,000). Potency, µM (series often up to 46.1 µM), for inactives: at the top dose activity, negative = less viability, hits mostly cytotoxic;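 also: NT is the 2HG producing partner of a matched IDH1 knockdown line; 0% = DMSO-treated cells and -100% = media-only wells without cells; nearly all actives have a fitted effect of over 55% in size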
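Viability by CellTiter-Glo luminescence after 48 h compound exposure at 37C of HT-1080-NT cells (750/well, RPMI, 5% FBS). % activity scaled between DMSO wells and medium-only wells, then curve-fitted and categorized by curve class.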
KB-3-1 cytotox: qHTS assay for MDR1-selective chemotherapeutics: Primary screen using the parental adenocarcinoma cell KB-3-1; KB-3-1 viability, CellTiter-Glo ATP luminescence, 72 h; Potency, µM (series often up to 46.1 µM), actives largely listed as cytotoxic; actives 1.4% (n = 400,000); also: nearly all actives have a fitted effect of over 60% in size
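72 h, 37 °C compound treatment of KB-3-1 parental cells; CellTiter-Glo added, 10 min, luminescence read. Data corrected against DMSO-only plates and normalized before curve fitting.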
HT1080 IDH1KD tx: qHTS for induction of synthetic lethality in tumor cells producing 2HG: qHTS for the HT-1080-IDH1KD cell line; HT-1080 IDH1 knockdown viability, ATP luminescence, 48 h; Potency, µM (highest dose often 46.1 µM), for inactives: at the highest dose activity, negative = toxicity, hits mostly cytotoxic; actives 2% (n = 360,000); AID 686971, 2013;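 also: 0% = DMSO wells and -100% = cell-free medium wells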
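CellTiter-Glo luminescence after 48 h compound exposure at 37 degrees C of IDH1-knockdown HT-1080 cells in 5% FBS RPMI. %Activity scaled between DMSO wells and cell-free media wells, with curves fitted and assigned curve classes.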
DT40 TDP1 CPT: qHTS for Inhibitors of human tyrosyl-DNA phosphodiesterase 1 (TDP1): qHTS in cells in presence of CPT; chicken DT40 Tdp1-/-;hTDP1 cells + 20 nM CPT, ATP luminescence, 48 h; Potency, µM (titrated, usually from 46.2 µM), for the others: at the top dose activity change, negative = growth inhibition, usual class: inhibitors; actives 12% (n = 420,000); also: nearly all actives have a fitted effect of over 55% in size
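Chicken DT40 Tdp1-/- cells complemented with human TDP1, 400 cells/well, exposed to compounds plus 20 nM camptothecin for at least 48 h at 37 C; viability read as ATP content by CellTiter-Glo luminescence.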
KB-V1 cytotox: qHTS assay for MDR1-selective chemotherapeutics: Primary screen using the drug-selected MDR subline cells KB-V1; KB-V1 MDR cells viability, CellTiter-Glo, 72 h; Potency, µM (titrated, usually from 46.1 µM), hits mostly cytotoxic; actives 3.4% (n = 400,000); also: nearly all actives have a fitted effect of over 60% in size
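Drug-selected KB-V1 cells, grown in DMEM lacking phenol red with 10% FBS, receive compound titrations; after three days at 37 degrees C, surviving cell ATP is quantified by CellTiter-Glo luminescence and responses normalized and curve-fitted.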
* marks the source's active call; other numbers are inactive results; i = inactive; ? = inconclusive; · = no result given. Calls follow the shape of the dose curve; as a rule, active = well fitted curve in the direction sought with a large enough effect; inconclusive = small, poorly fitted or top-dose-only effect, or another doubt; inactive = no such curve, though single readings can be large; an effect the other way counts as inactive or inconclusive. Unless noted, % is scaled to controls: 0 for no effect and ±100 for the full control effect; potency is read from the fitted curve at half-maximal effect.

SMILES	DT40 TDP1 no CPT	HT1080NT lethal	KB-3-1 cytotox	HT1080 IDH1KD tx	DT40 TDP1 CPT	KB-V1 cytotox
Cc1ccc2nc(-c3ccccc3C)oc(=O)c2c1	10%	2%	i	9%	37%	i
COc1ccccc1N1CCN(S(=O)(=O)c2c(C)sc3ncn(CC(=O)N(C)c4ccc(Cl)cc4)c(=O)c23)CC1	16µM*	·	i	·	18µM*	i
CCN(CC)S(=O)(=O)c1csc(C(=O)NCc2ccccc2)c1	?	-3%	i	-1%	-33%	21µM*
Cc1ccc(N(C(=O)c2snc(C(N)=O)c2N)C(CC(C)C)C(=O)NC2CCCC2)cc1 (stereo not given)	?	?	i	6%	?	i
CCCOc1ccc(C2c3c(oc4ccccc4c3=O)C(=O)N2CCCN2CCOCC2)cc1 (stereo not given)	?	22%	i	3%	?	i
CC(C)c1ccc2occ(CC(=O)N(Cc3ccc(F)cc3)C3CCS(=O)(=O)C3)c2c1 (stereo not given)	?	·	?	·	18µM*	i
CSc1ccc(-c2nc(CSCC(=O)NCCCN3CCCC3=O)c(C)o2)cc1	-1%	-5%	i	-6%	-25%	i
COc1ccc(/C=N/NC(=O)CC(=O)NC2CCCCC2)cc1	-5%	10%	i	-2%	3%	i
COc1ccc(CNS(=O)(=O)CCNC(=O)c2cccc(OC)c2)cc1	8%	5%	i	3%	9%	16µM*
CC(=O)Oc1ccc(/C=C(\NC(=O)c2ccco2)C(=O)NCc2ccco2)cc1	-7%	2%	?	9%	6%	i
CCN(C(=O)CC(C)C)c1nnc(Cn2nnc3ccccc32)s1	21µM*	-13%	?	-23%	?	?
COc1cc2[nH]c(=O)n(CCCC(=O)NCc3ccccc3)c(=O)c2cc1OC	-9%	·	i	·	-11%	i
O=C(CCn1cnnn1)Nc1ccc(F)cc1	12%	8%	i	5%	-15%	i
CCCC(=O)OC1=C(C(C)=O)N(Cc2ccccc2)S(=O)(=O)c2ccccc21	?	·	i	·	?	?
CCCCCCCCn1c2c(c(=N)c3ccccc31)CCC2	0.41µM*	23µM*	3.3µM*	9.2µM*	0.41µM*	i
COCCNc1nc(-c2ccccc2C)nc2ccccc12	18µM*	·	·	·	?	·
CCOC(=O)[C@H](CCc1ccccc1)N[C@H]1CCCN2CCC[C@@H](C(=O)O)N2C1=O	-14%	·	·	·	-24%	·
CC(C)CC(=O)NC(=S)Nc1ccc(S(=O)(=O)N2CCCC2)cc1	?	-6%	i	8%	?	?
CCc1ccc(/C=C2\SC(=S)N(CCCC(=O)N3CCN(C)CC3)C2=O)cc1	?	-19%	i	?	?	i
CCC(Sc1nc(C)cc(=O)[nH]1)C(=O)Nc1sc2c(c1C#N)CCCC2 (stereo not given)	16µM*	0%	i	12%	16µM*	?
COc1cnc(-c2ccccn2)nc1Oc1ccccc1	0.46µM*	8%	i	21%	0.46µM*	?
CCCCNC(=O)C1C(c2ccc(C(F)(F)F)cc2)=Nc2ccccc2N1C(=O)C1CCN(C(C)=O)CC1 (stereo not given)	-28%	-14%	i	-14%	-18%	i
O=C1CC(c2cccs2)c2cc3c(cc2N1)OCCO3 (stereo not given)	21µM*	-40%	i	-9%	?	i
CN(C)S(=O)(=O)c1ccc(NC(=O)c2cc3ccccc3o2)cc1	?	-16%	i	1%	-23%	21µM*
NC(=O)CC(NC(=O)Cc1ccc(Br)cc1)c1ccc(NC2CCCCCC2)c([N+](=O)[O-])c1 (stereo not given)	?	5%	i	10%	18µM*	?
SMILES	DT40 TDP1 no CPT	HT1080NT lethal	KB-3-1 cytotox	HT1080 IDH1KD tx	DT40 TDP1 CPT	KB-V1 cytotox
O=C(NCCCOc1cccc(CN2CCCCC2)c1)c1ccc(Cl)c(Cl)c1	13µM*	21µM*	i	23µM*	18µM*	i
CC(=O)COc1cc2c(-c3cc4ccccc4o3)cc(=O)oc2cc1C	-20%	-3%	i	-7%	-21%	i
Cc1ccc(OCC(=O)O)c(-n2nc3ccccc3n2)c1	-23%	1%	i	14%	0%	?
Cc1ccc(-n2nc(C)cc2NC(=O)c2ccc(C)s2)cc1	-17%	-4%	i	-13%	?	i
Cc1ccc(Cc2c(-c3ccccc3)nc3c(C)cc(Br)cn23)cc1	10µM*	11%	i	6%	?	i
COc1cccc2sc(N(CCCN(C)C)C(=O)c3ccc(S(=O)(=O)N4CCc5ccccc5C4)cc3)nc12	10µM*	?	i	?	15µM*	i
CCOc1ccc2nc(N(CCCN(C)C)C(=O)c3ccc(S(=O)(=O)N4CCc5ccccc5C4)cc3)sc2c1	?	?	i	?	?	?
CCOc1ccccc1C(=O)NCC(=O)NCCCSc1ccccc1	-3%	12%	i	9%	-12%	i
CN1CCN(CCC(=O)N2c3ccccc3Sc3ccc(Cl)cc32)CC1	?	-10%	i	-25%	?	i
COc1ccc(-c2nc(NC(=O)CCNC(=O)c3ccco3)sc2C)cc1	18µM*	-5%	i	-2%	23µM*	i
CC1CCN(c2oc(-c3cccs3)nc2S(=O)(=O)c2ccc(Cl)cc2)CC1	13µM*	·	i	·	?	i
